This is part of a sample that, as a whole, favours compounds with a hit. Of some 79,000 tested, about 15% had one in any assay. The source made the active and inactive calls. Rule as the data show it: active = growth inhibition above about 70%; inactive = the rest.
Experiments:
[1] = NCI Yeast Anticancer Drug Screen. Data for the rad52 strain (AID 147);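 also: 0% = growth of vehicle-treated control cultures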; conditions: S. cerevisiae rad52 mutant growth inhibition, hits give high values
Method in brief: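 Vehicle-treated cultures served as the reference for growth inhibition of compound-exposed yeast bearing a DNA repair mutation.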

[2] = NCI Yeast Anticancer Drug Screen. Data for the wt1 strain (AID 149);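 also: 0% = growth of vehicle-treated wt1 cultures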; conditions: S. cerevisiae wt1 strain (SPY 50644) growth inhibition, hits give high values
Method in brief: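 Compounds are added to wt1 yeast cultures. Growth is then measured. Inhibition is expressed relative to vehicle-treated controls.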

[3] = NCI Yeast Anticancer Drug Screen. Data for the rad50EPP+ strain (AID 151);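 also: 0% = growth of vehicle-treated control cultures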; conditions: S. cerevisiae rad50 mutant strain, hits give high values
Method in brief: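 In this screen, rad50EPP+ yeast were exposed to compounds. Growth inhibition was scored against vehicle-treated controls.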

[4] = NCI Yeast Anticancer Drug Screen. Data for the mgt1 strain (AID 153); conditions: S. cerevisiae mgt1 mutant growth inhibition, hits give high values
Method in brief: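 mgt1 strain exposed; growth vs vehicle control recorded as inhibition.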

[5] = NCI Yeast Anticancer Drug Screen. Data for the rad50 strain (AID 155);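 also: 0% = growth of vehicle-only cultures of the same strain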; conditions: S. cerevisiae rad50 strain growth inhibition, hits give high values
Method in brief: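 Inhibition values express reduced yeast growth in compound-treated cultures relative to vehicle-treated controls.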

[6] = NCI Yeast Anticancer Drug Screen. Data for the mec2-1 strain (AID 157); conditions: S. cerevisiae mec2-1 strain, hits give high values
Method in brief: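 Vehicle-treated cultures served as reference for growth inhibition of compound-exposed mec2-1 yeast.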

[7] = NCI Yeast Anticancer Drug Screen. Data for the rad14 strain (AID 159);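 also: 0% = growth of vehicle-treated control cultures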; conditions: S. cerevisiae rad14 strain growth inhibition, hits give high values
Method in brief: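 A mutant yeast strain defective in DNA damage repair is treated with compound; inhibition of its growth is scored against untreated, vehicle-exposed cultures.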

[8] = NCI Yeast Anticancer Drug Screen. Data for the sgs1 mgt1 strain (AID 161);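 also: 0% = growth of cultures given vehicle only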; conditions: S. cerevisiae sgs1 mgt1 strain, hits give high values
Method in brief: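 Test agents were incubated with a DNA-repair-mutant yeast strain. Growth was then read and compared against vehicle-treated controls.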

[9] = NCI Yeast Anticancer Drug Screen. Data for the CLN2oe strain (AID 163);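 also: 0% = growth of vehicle-only control cultures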; conditions: S. cerevisiae CLN2oe strain, hits give high values
Method in brief: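 Inhibition relative to vehicle-treated yeast is reported. Cells: strain with genetic alteration in cell-cycle control, grown with compound.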

[10] = NCI Yeast Anticancer Drug Screen. Data for the cln2 rad14 strain (AID 165);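 also: 0% = growth equal to vehicle treated cultures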; conditions: S. cerevisiae cln2 rad14 strain, hits give high values
Method in brief: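 Each compound was tested on cln2 rad14 yeast. Inhibition of growth was calculated against vehicle-exposed controls.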

[11] = NCI Yeast Anticancer Drug Screen. Data for the bub3 strain (AID 167); conditions: S. cerevisiae bub3 mutant strain, hits give high values
Method in brief: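 Steps: expose the mutant yeast strain to compound; grow alongside vehicle-treated cultures; measure growth; express inhibition against the vehicle cultures.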

[12] = NCI Yeast Anticancer Drug Screen. Data for the wt2 strain (AID 169);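 also: 0% = growth of vehicle-treated yeast cultures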; conditions: S. cerevisiae wt2 strain growth inhibition, hits give high values
Method in brief: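 Inhibition of yeast growth was determined after compound treatment, normalised to controls receiving only vehicle.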

[13] = NCI Yeast Anticancer Drug Screen. Data for the mlh1 strain (AID 171);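 also: 0% = growth of vehicle-treated control cultures of the same strain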; conditions: S. cerevisiae mlh1 strain growth inhibition, hits give high values
Method in brief: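 Vehicle-normalised growth inhibition of a repair- or checkpoint-altered yeast strain following compound treatment.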

[14] = NCI Yeast Anticancer Drug Screen. Data for the sgs1 strain (AID 173);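 also: 0% = growth of vehicle-only control cultures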; conditions: S. cerevisiae sgs1 mutant, hits give high values
Method in brief: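 Screen format: yeast with repair or checkpoint alterations, compound exposure, growth read relative to vehicle.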

[15] = NCI Yeast Anticancer Drug Screen. Data for the mlh1 rad18 strain (AID 175); conditions: S. cerevisiae mlh1 rad18 strain growth inhibition, hits give high values
Method in brief: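 Vehicle-treated cultures served as the reference for growth inhibition in a yeast strain carrying DNA damage repair alterations exposed to each compound.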

[16] = NCI Yeast Anticancer Drug Screen. Data for the rad18 strain (AID 177); conditions: S. cerevisiae rad18 mutant growth inhibition, hits give high values
Method in brief: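 Test articles were incubated with altered yeast defective in DNA damage repair. Results are given as inhibition of growth versus vehicle.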

[17] = at 5.0 µM (retest, dose inferred, filed as 0.5)
[18] = at 50.0 µM (retest, dose inferred, filed as 5.0)

Measured: growth inhibition

O=C1c2ccccc2C(=O)c2cc(CCl)ccc21
inactive: [1]; at 1.2 µM 4% | [1]; at 3.7 µM 12% | [1]; at 11.0 µM 17% | [1]; at 33.0 µM 21% | [1]; at 100.0 µM 20% | [2]; at 1.2 µM 1% | [2]; at 3.7 µM 6% | [2]; at 11.0 µM 3% | [2]; at 33.0 µM 7% | [2]; at 100.0 µM 10% | [3]; at 1.2 µM 27% | [3]; at 3.7 µM 47% | [3]; at 11.0 µM 64% | [3]; at 33.0 µM 69% | [3]; at 100.0 µM 68% | [4]; at 1.2 µM -1% | [4]; at 3.7 µM 2% | [4]; at 11.0 µM 7% | [4]; at 33.0 µM 10% | [4]; at 100.0 µM 12% | [5]; at 1.2 µM 2% | [5]; at 3.7 µM 6% | [5]; [17] 20% | [5]; at 11.0 µM 12% | [5]; at 33.0 µM 13% | [5]; [18] 32% | [5]; at 50.0 µM 25% | [5]; at 100.0 µM 14% | [6]; at 1.2 µM 2% | [6]; at 3.7 µM 7% | [6]; [17] 12% | [6]; at 11.0 µM 17% | [6]; at 33.0 µM 20% | [6]; [18] 38% | [6]; at 50.0 µM 24.4% | [6]; at 100.0 µM 16% | [7]; at 1.2 µM 2% | [7]; at 3.7 µM 4% | [7]; at 11.0 µM 7% | [7]; at 33.0 µM 8% | [7]; at 100.0 µM 13% | [8]; [17] 15% | [8]; [18] 30% | [8]; at 50.0 µM 46.2% | [9]; at 1.2 µM -1% | [9]; at 3.7 µM -5% | [9]; at 11.0 µM 8% | [9]; at 33.0 µM 5% | [9]; at 100.0 µM 2% | [10]; [17] 4% | [10]; [18] 18% | [10]; at 50.0 µM 28% | [11]; at 1.2 µM 5% | [11]; at 3.7 µM 11% | [11]; [17] 39% | [11]; at 11.0 µM 19% | [11]; at 33.0 µM 25% | [11]; [18] 56% | [11]; at 50.0 µM 58.8% | [11]; at 100.0 µM 22% | [12]; at 1.2 µM 3% | [12]; at 3.7 µM 7% | [12]; at 11.0 µM 8% | [12]; at 33.0 µM 12% | [12]; at 100.0 µM 12% | [13]; at 1.2 µM 3% | [13]; at 3.7 µM 3% | [13]; at 11.0 µM 6% | [13]; at 33.0 µM 9% | [13]; at 100.0 µM 10% | [14]; at 1.2 µM 2% | [14]; at 3.7 µM 2% | [14]; at 11.0 µM 7% | [14]; at 33.0 µM 11% | [14]; at 100.0 µM 14% | [15]; [17] 29% | [15]; [18] 51% | [15]; at 50.0 µM 31.2% | [16]; at 1.2 µM 9% | [16]; at 3.7 µM 22% | [16]; at 11.0 µM 39% | [16]; at 33.0 µM 46% | [16]; at 100.0 µM 53%

Oc1cccc2cc(Cl)cnc12
inactive: [1]; at 1.2 µM -5% | [1]; at 3.7 µM 5% | [1]; at 11.0 µM 49% | [2]; at 1.2 µM -28% | [2]; at 3.7 µM -39% | [2]; at 11.0 µM 20% | [3]; at 1.2 µM -11% | [3]; at 3.7 µM -2% | [4]; at 1.2 µM -18% | [4]; at 3.7 µM -22% | [4]; at 11.0 µM 3% | [5]; at 1.2 µM -29% | [5]; at 3.7 µM -13% | [5]; [17] 37% | [5]; at 11.0 µM 37% | [5]; [18] 65% | [6]; at 1.2 µM -56% | [6]; at 3.7 µM -56% | [6]; [17] 38% | [6]; at 11.0 µM 6% | [6]; [18] 69% | [7]; at 1.2 µM -27% | [7]; at 3.7 µM -13% | [7]; at 11.0 µM 28% | [8]; [17] -13% | [9]; at 1.2 µM 5% | [9]; at 3.7 µM 8% | [9]; at 11.0 µM 45% | [10]; [17] 49% | [11]; at 1.2 µM -21% | [11]; at 3.7 µM -8% | [11]; [17] 55% | [11]; at 11.0 µM 20% | [12]; at 1.2 µM -31% | [12]; at 3.7 µM -26% | [12]; at 11.0 µM 1% | [13]; at 1.2 µM -22% | [13]; at 3.7 µM -42% | [13]; at 11.0 µM 3% | [14]; at 1.2 µM -47% | [14]; at 3.7 µM -43% | [14]; at 11.0 µM 46% | [15]; [17] 44% | [15]; [18] 50% | [16]; at 1.2 µM -11% | [16]; at 3.7 µM -4% | [16]; at 11.0 µM 60%
active: [1]; at 33.0 µM 96% | [1]; at 100.0 µM 97% | [2]; at 33.0 µM 96% | [2]; at 100.0 µM 98% | [3]; at 11.0 µM 94% | [3]; at 33.0 µM 98% | [3]; at 100.0 µM 97% | [4]; at 33.0 µM 97% | [4]; at 100.0 µM 98% | [5]; at 33.0 µM 96% | [5]; at 50.0 µM 90.7% | [5]; at 100.0 µM 97% | [6]; at 33.0 µM 97% | [6]; at 50.0 µM 92.8% | [6]; at 100.0 µM 98% | [7]; at 33.0 µM 97% | [7]; at 100.0 µM 98% | [8]; [18] 99% | [8]; at 50.0 µM 91.7% | [9]; at 33.0 µM 95% | [9]; at 100.0 µM 94% | [10]; [18] 98% | [10]; at 50.0 µM 88.7% | [11]; at 33.0 µM 96% | [11]; [18] 99% | [11]; at 50.0 µM 91.8% | [11]; at 100.0 µM 97% | [12]; at 33.0 µM 96% | [12]; at 100.0 µM 98% | [13]; at 33.0 µM 96% | [13]; at 100.0 µM 97% | [14]; at 33.0 µM 97% | [14]; at 100.0 µM 98% | [15]; at 50.0 µM 91.2% | [16]; at 33.0 µM 96% | [16]; at 100.0 µM 97%

COc1cc(O)c2c(c1O)C(=O)c1cc(C)ncc1C2=O
active: [1]; at 100.0 µM 72% | [5]; at 100.0 µM 86%
inactive: [1]; at 1.2 µM 9% | [1]; at 3.7 µM 16% | [1]; at 11.0 µM 29% | [1]; at 33.0 µM 51% | [2]; at 1.2 µM 6% | [2]; at 3.7 µM 24% | [2]; at 11.0 µM 36% | [2]; at 33.0 µM 39% | [2]; at 100.0 µM 48% | [3]; at 1.2 µM 8% | [3]; at 3.7 µM 20% | [3]; at 11.0 µM 19% | [3]; at 33.0 µM 48% | [3]; at 100.0 µM 52% | [4]; at 1.2 µM 5% | [4]; at 3.7 µM 4% | [4]; at 11.0 µM 15% | [4]; at 33.0 µM 39% | [4]; at 100.0 µM 60% | [5]; at 1.2 µM 8% | [5]; at 3.7 µM 13% | [5]; [17] 9% | [5]; at 11.0 µM 33% | [5]; at 33.0 µM 57% | [5]; [18] 48% | [5]; at 50.0 µM 65.7% | [6]; at 1.2 µM 10% | [6]; at 3.7 µM 10%

From PubChem BioAssay (NCI)
